# According to PubChem BioAssay (NCI):
# This is part of a sample that, as a whole, favours compounds with a hit. Of some 83,000 tested, about 20% had one in any assay.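 The endpoint reported here, percent growth, reads 100 for growth as untreated, 0 for no net growth and -100 for all cells dead.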 The source made the active and inactive calls. How the source made its calls: active means growth percent below 10; inactive means the rest.
# System: IGROV1 ovarian
# Test: NCI-60 one-dose screen, 48 h (100 = growth as untreated, 0 = no growth, -100 = all killed)
# Details: 10 µM
row,SMILES,growth
1,COc1ccc2nc(Cl)c(Cn3nnc(Cc4ccccc4)n3)cc2c1,43.2% (inactive)
2,C=C/C(C)=C/C[C@]1(C)[C@H](C)[C@@H](OC(=O)CCC)[C@H](O)[C@@]23C(=C[C@H](OC)C[C@@H]12)[C@@H](OC(=O)CCC)O[C@H]3OC(C)=O,-9.72% (active)
3,COc1ccc(-c2cc(-c3cc(OC)ccc3OC)nc(N)c2C#N)cc1,58.7% (inactive)
4,COc1ccc(-c2nn(-c3cccc(Cl)c3)cc2-c2cc(-c3ccccc3)nc(N)n2)cc1,83.7% (inactive)
5,COc1ccccc1-n1c(-c2sc(NC(C)=O)nc2C)n[nH]c1=S,106% (inactive)
6,COc1cc(-c2ccc[nH]2)[nH]c1/C=C1\N=C(C)C(C(=O)NC(C)C)=C1C,34% (inactive)
7,COc1ccc(-c2nn(-c3cccc(Cl)c3)cc2C=C(C#N)C#N)cc1,12.2% (inactive)
8,Fc1ccc2[nH]cc(-c3nc(-c4ccsc4)cs3)c2c1,85.7% (inactive)
9,CCn1c2ccc(O)cc2c2c(C)c3c[n+](C)ccc3c(C)c21,53.8% (inactive)
10,N#Cc1c(-c2ccc(Cl)cc2)cc(-c2cc(O)ccc2O)nc1N,7.29% (active)
11,COc1cc2c3c(n([C@@H]4CCOC4)c(=O)c2cc1OC)-c1cc2c(cc1C3=O)OCO2,67.8% (inactive)
12,COc1ccc(-c2cc(-c3ccccc3)nc(SCCCCCCC(=O)NO)n2)cc1,32.2% (inactive)
13,COc1ccc(-c2nn(-c3cccc(Cl)c3)cc2-c2c(C#N)c(=O)n3[nH]c(-c4ccccc4)nc3c2C#N)cc1,108% (inactive)
14,Clc1nc2ccccc2cc1Cn1nnc(Cc2ccccc2)n1,50.9% (inactive)
15,CN1CCc2c(sc3nc4n(-c5ccc(Cl)cc5)cnn4c(=O)c23)C1,95.3% (inactive)
16,O=C(CCCCNC(=O)c1nc(-c2ccccc2)n(-c2ccccc2)n1)NO,89.2% (inactive)
17,Cc1c2c[n+](C(C)C)ccc2c(C)c2c1[nH]c1ccccc12,41.2% (inactive)

row,SMILES,growth
1,Cc1c2cnccc2c(C)c2c1c1cc(O)ccc1n2C(C)C,7.7% (active)
2,CC(C)(C)OC(=O)CN1CCc2c(sc3ncnc(N/N=C/c4cccc5ccccc45)c23)C1,30.1% (inactive)
3,Nc1nc(-c2cccnc2)nc2c1sc(=S)n2-c1ccccc1,98.1% (inactive)
4,CC(C)(C)OC(=O)N1CCc2c(sc3ncnc(N/N=C/c4cccc(Br)c4)c23)C1,43.9% (inactive)
5,O=C(CCCSc1nc(-c2ccc(Cl)cc2)cc(-c2ccc(Cl)cc2)n1)NO,24.8% (inactive)
6,CN1CCc2c(sc3nc4n(-c5ccc(Cl)cc5)c(=O)[nH]n4c(=O)c23)C1,91.4% (inactive)
7,IC(I)I,103% (inactive)
8,c1cncc(-c2csc(-c3c[nH]c4ccccc34)n2)c1,68.8% (inactive)
9,CCc1ccc(C2=NN(c3ccc(S(C)(=O)=O)cc3)C(=O)CC2)cc1,37.4% (inactive)
10,COc1ccc(-c2nn(-c3cccc(Cl)c3)cc2/C=C2\NC(=S)N(c3ccc(Cl)cc3)C2=O)cc1,-16.2% (active)
11,COc1ccc(-c2nn(-c3cccc(Cl)c3)cc2-c2c(C#N)c(=O)n3[nH]c(-c4ccc(C)cc4)nc3c2C#N)cc1,38.5% (inactive)
12,c1cnc2[nH]cc(-c3nc(-c4ccsc4)cs3)c2c1,70.8% (inactive)
13,O=C1NC(=O)c2c(CCCSc3nc4ccccc4c(=O)n3CCc3ccccc3)cccc21,97.4% (inactive)
14,CCOC(=O)c1sc2ncnc(Nc3ccc4c(cnn4C(=O)Nc4ccc(C)c(Cl)c4)c3)c2c1C,97.9% (inactive)
15,Nc1ccccc1NC(=O)c1ccc(CCCC(=O)Nc2ccc(C3CC3N)cc2)cc1 (centres undefined),44.3% (inactive)
16,Cc1c(O)c(=O)ccn1C1CCC(CC2CCC(n3ccc(=O)c(O)c3C)CC2)CC1 (centres undefined),32.5% (inactive)
17,Cc1c2cnccc2c(C)c2c1oc1ccccc12,78.8% (inactive)

# System: OVCAR-3 ovarian
# Test: as above
# Details: 10 µM
row,SMILES,growth
1,COc1ccc2nc(Cl)c(Cn3nnc(Cc4ccccc4)n3)cc2c1,49.8% (inactive)
2,C=C/C(C)=C/C[C@]1(C)[C@H](C)[C@@H](OC(=O)CCC)[C@H](O)[C@@]23C(=C[C@H](OC)C[C@@H]12)[C@@H](OC(=O)CCC)O[C@H]3OC(C)=O,-86.5% (active)
3,COc1ccc(-c2cc(-c3cc(OC)ccc3OC)nc(N)c2C#N)cc1,53.7% (inactive)
4,COc1ccc(-c2nn(-c3cccc(Cl)c3)cc2-c2cc(-c3ccccc3)nc(N)n2)cc1,72.2% (inactive)
5,COc1ccccc1-n1c(-c2sc(NC(C)=O)nc2C)n[nH]c1=S,135% (inactive)
6,COc1cc2c3c(n(C4CCN(C)CC4)c(=O)c2cc1OC)-c1cc2c(cc1C3=O)OCO2,-72% (active)
7,COc1cc(-c2ccc[nH]2)[nH]c1/C=C1\N=C(C)C(C(=O)NC(C)C)=C1C,19.5% (inactive)
8,COc1ccc(-c2nn(-c3cccc(Cl)c3)cc2C=C(C#N)C#N)cc1,-23.6% (active)
9,Fc1ccc2[nH]cc(-c3nc(-c4ccsc4)cs3)c2c1,99.8% (inactive)
10,CCn1c2ccc(O)cc2c2c(C)c3c[n+](C)ccc3c(C)c21,37.8% (inactive)
11,CC[C@H]1OC(=O)[C@H](C)[C@@H](O[C@H]2C[C@@](C)(OC)[C@@H](O)[C@H](C)O2)[C@H](C)[C@@H](O[C@@H]2O[C@H](C)C[C@H](N(C)C)[C@H]2O)[C@](C)(OC)C/C(C)=C2/O[C@@]1(C)C=C2C,75.3% (inactive)
12,N#Cc1c(-c2ccc(Cl)cc2)cc(-c2cc(O)ccc2O)nc1N,-17.2% (active)
13,COc1cc2c3c(n([C@@H]4CCOC4)c(=O)c2cc1OC)-c1cc2c(cc1C3=O)OCO2,52.3% (inactive)
14,COc1ccc(-c2cc(-c3ccccc3)nc(SCCCCCCC(=O)NO)n2)cc1,67.8% (inactive)
15,COc1ccc(-c2nn(-c3cccc(Cl)c3)cc2-c2c(C#N)c(=O)n3[nH]c(-c4ccccc4)nc3c2C#N)cc1,109% (inactive)
16,Clc1nc2ccccc2cc1Cn1nnc(Cc2ccccc2)n1,59.5% (inactive)
17,CN1CCc2c(sc3nc4n(-c5ccc(Cl)cc5)cnn4c(=O)c23)C1,101% (inactive)
18,O=C(CCCCNC(=O)c1nc(-c2ccccc2)n(-c2ccccc2)n1)NO,70.1% (inactive)
19,Cc1c2c[n+](C(C)C)ccc2c(C)c2c1[nH]c1ccccc12,9.41% (active)
20,Cc1c2cnccc2c(C)c2c1c1cc(O)ccc1n2C(C)C,21.5% (inactive)

row,SMILES,growth
1,CC(C)(C)OC(=O)CN1CCc2c(sc3ncnc(N/N=C/c4cccc5ccccc45)c23)C1,39.9% (inactive)
2,Nc1nc(-c2cccnc2)nc2c1sc(=S)n2-c1ccccc1,114% (inactive)
3,CC(C)(C)OC(=O)N1CCc2c(sc3ncnc(N/N=C/c4cccc(Br)c4)c23)C1,61.5% (inactive)
4,O=C(CCCSc1nc(-c2ccc(Cl)cc2)cc(-c2ccc(Cl)cc2)n1)NO,5.4% (active)
5,CN1CCc2c(sc3nc4n(-c5ccc(Cl)cc5)c(=O)[nH]n4c(=O)c23)C1,106% (inactive)
6,CCNc1nc(C(F)(F)F)nc2c1sc(=S)n2-c1ccccc1,107% (inactive)
7,IC(I)I,106% (inactive)
8,Cc1cc(NC(=O)c2ccc(C)c(Nc3nccc(-c4cccnc4)n3)c2)cc(-n2cnc(C)c2)c1,-7.87% (active)
9,c1cncc(-c2csc(-c3c[nH]c4ccccc34)n2)c1,85.6% (inactive)
10,Cc1ccc(NC(=S)NNC(=S)Nc2ccc(C)cc2)cc1,64.5% (inactive)
11,Cc1ccc(C2=NN(c3ccc(S(C)(=O)=O)cc3)C(=O)CC2)cc1,-14.7% (active)
12,CCc1ccc(C2=NN(c3ccc(S(C)(=O)=O)cc3)C(=O)CC2)cc1,-13.6% (active)
13,COc1ccc(-c2nn(-c3cccc(Cl)c3)cc2/C=C2\NC(=S)N(c3ccc(Cl)cc3)C2=O)cc1,0.69% (active)
14,COc1ccc(-c2nn(-c3cccc(Cl)c3)cc2-c2c(C#N)c(=O)n3[nH]c(-c4ccc(C)cc4)nc3c2C#N)cc1,97% (inactive)
15,c1cnc2[nH]cc(-c3nc(-c4ccsc4)cs3)c2c1,84.2% (inactive)
16,O=C1NC(=O)c2c(CCCSc3nc4ccccc4c(=O)n3CCc3ccccc3)cccc21,115% (inactive)
17,CCOC(=O)c1sc2ncnc(Nc3ccc4c(cnn4C(=O)Nc4ccc(C)c(Cl)c4)c3)c2c1C,117% (inactive)
18,Nc1ccccc1NC(=O)c1ccc(CCCC(=O)Nc2ccc(C3CC3N)cc2)cc1 (centres undefined),25.4% (inactive)
19,Cc1c(O)c(=O)ccn1C1CCC(CC2CCC(n3ccc(=O)c(O)c3C)CC2)CC1 (centres undefined),28.3% (inactive)
20,Cc1c2cnccc2c(C)c2c1oc1ccccc12,98.1% (inactive)
